Screening data (PubChem)
Most compounds without a hit are left out; they make up all but 3.1% or so of the library.
BRCA1 expr up: activators of BRCA1 expression. MCF7-BRCA1-FFLuc reporter, luminescence, 48 h; response scale: scaled: vehicle 0%, 10 µM genistein 100%. Potency, µM (titrated, usually from 46.1 µM), for the others: at the top dose activation, hits mostly activators. 1.1% of 380,000 active; note: potency is the fitted concentration of half-maximal effect; nearly all actives have a fitted effect of over 80% in size
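Luminescence from a BRCA1-driven firefly luciferase in MCF7 cells was read after 48 h compound exposure at 37 C. Data normalized against DMSO and a 10microM genistein activation control, then curve-fitted across the titration.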
ELG1 DNA repair: inhibitors of ELG1-dependent DNA repair in HEK293T cells. HEK293T ELG1-luciferase reporter, luminescence, 16 h; DNA damage induced by 5-fluorouridine. Potency, µM (top dose mostly 46.1 µM), for the others: top-dose activity change, negative = inhibition, actives largely listed as inhibitors. 2.3% of 330,000 active; note: potency is the fitted concentration of half-maximal effect; % is set by controls: 0 for no effect and ±100 for the full control effect; nearly all actives have a fitted effect of over 55% in size
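In this reporter screen, reduction of luminescence relative to DMSO vehicle indicated activity. Compounds and 5-fluorouridine were added together to 2,000 cells per well, incubated for 16 hr at 37 °C, then developed with ONE-Glo.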
Nrf2 activator: activators of Nrf2 (ARE) signaling | AREc32 ARE-luciferase reporter (MCF7-derived line), luminescence, 24 h | Potency, µM (titrated, usually from 46.1 µM), without a hit: top-dose activation, most hits filed as activators | 0.31% of 410,000 active; note: potency is the fitted concentration of half-maximal effect; % of control where 0% means no effect; nearly all actives have a fitted effect of over 65% in size
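ARE-driven firefly luciferase activity in AREc32 cells measured after a 24 hr compound exposure at 37 deg C, using Steady-Glo reagent and a 30 min room-temperature hold.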
IL2 activator: IL-2 activation; IL-2 activation reporter assay, cell-based qHTS; stimulated with anti-CD3/CD4/CD28 beads; in transgenic mouse T cells; activation, % (series mostly up to about 46 µM); 0.065% of 360,000 active; in the data active = activation above about 50%; inconclusive = mostly about 30% to 49%; note: 0% is about no effect
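Readout: EGFP and DsRed signals by fluorescent plate cytometry. Unstimulated transgenic mouse T cells received compound 60 min before antibody-bead stimulation, then incubated 18 h at 37 degrees C.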
Starred values were filed as active, the others as inactive; ? = inconclusive; . = no result given; [ ] = remark or other dose. Unless noted, calls come from the whole dose curve; as a rule, active = well fitted curve in the direction sought with a large enough effect; inconclusive = small, poorly fitted or top-dose-only effect, or another doubt; inactive = no such curve, though single readings can be large; an effect the other way counts as inactive or inconclusive.

SMILES | BRCA1 expr up | ELG1 DNA repair | Nrf2 activator | IL2 activator
CCN(CC)C(=O)CSc1nc(-c2cccs2)cc(-c2cccs2)c1C#N | -53.6% | 16.4µM* | 0.1% | -1.8
COc1ccc(C(=O)Nc2ccc(Cl)cc2C(=O)NCc2ccco2)cc1OC | -55.8% | 16.4µM* | 2.7% | -2.4
Cn1c(Oc2ccc(Cl)cc2)c(C=O)c2ccccc21 | -35.1% | 11.6µM* | 2.8% | 1.0
C=CCn1c(SCc2nc3c(c(=O)[nH]c(=O)n3CCCC)n2CCC)nnc1-c1ccccc1 | -17.3% | 18.4µM* | -0.2% | 0.0
O=C(/C=C/c1ccccc1)Nc1ccc(Cl)cn1 | 3.55µM* | ? | 3.9% | -1.2
COc1ccc(Cn2ccc3nc(C)c(C(=O)N4CCN(c5ccccc5F)CC4)cc3c2=O)cc1 | . | . | -0.2% | .
CNc1ccccc1C(C)(C)c1cc(-c2cccc([N+](=O)[O-])c2)no1 | -39.3% | 1.46µM* | 3.4% | -0.3
Fc1cc(F)c2ncc3c(-c4ccccc4)nn(-c4cccc(Cl)c4)c3c2c1 | 10.2% | . | 0.2% | .
Cn1c(N2CCC(C(N)=O)CC2)nc2c1c(=O)n(Cc1ccc(Cl)cc1)c(=O)n2C | -11.4% | -15.9% | 0.0% | -2.7
COc1ccc(CC(=O)N2CCC(Nc3nc4ccccc4n3Cc3ccc(F)cc3)CC2)cc1 | -31.2% | 20.6µM* | -0.2% | -1.4
O=C(C[n+]1ccccc1Cl)c1ccc2c(c1)CCCC2 | 58.7% | . | . | .
COc1ccc(Nc2nc(-c3cc4cccc(OC)c4oc3=O)cs2)cc1 | 62.2% | ? | 5.3% | -3.9
Cc1ccc(NC(=O)C2CCC(CNS(=O)(=O)c3ccc4c(c3)CCCC(=O)N4)CC2)cc1F (centres undefined) | -25.4% | . | 5.4% | .
COc1ccccc1C(=O)Nc1nc(-c2ccc(S(=O)(=O)N3CCOCC3)cc2)cs1 | -96.6% | 5.17µM* | -0.9% | -1.7
Cc1ccc(C)c(S(=O)(=O)N2CCN(C(=O)c3ccc(OCc4c(C)noc4C)cc3)CC2)c1 | -51.5% | 16.4µM* | 3.8% | -2.9
COc1ccc(CN(C(=O)c2oc3cc(C)ccc3c2C)C2CCS(=O)(=O)C2)cc1OC (centres undefined) | -14.9% | 13µM* | 2.4% | -1.5
COc1ccc(C(=O)C2CCN(C(=S)NCCc3ccc(OC)c(OC)c3)CC2)cc1 | -18.7% | 20.6µM* | 6.6% | -0.5
O=C(COC(=O)CNC(=O)c1ccccc1)NC12CC3CC(CC(C3)C1)C2 | -17.8% | . | -1.4% | 0.8
CC(=O)N1CCN(Cc2nc3cc(NC(=O)c4ccccc4C)ccc3n2C)CC1 | 6.1% | -9.0% | 0.1% | -0.1
NNC(=O)C=C1CCN(c2ncc(C(F)(F)F)cc2Cl)CC1 | 32.1% | ? | 2.6% | -2.4
Cc1ccc(NC(=O)/C=C/c2ccc3c(c2)OCO3)nc1 | 1.58µM* | ? | 2.3%[9.22 µM] | 0.4
CC(=O)Oc1ccc(C#C/C=C2\c3ccccc3C(=O)N2c2ccccc2)cc1 | -54.9% | 27.0% | ? | -0.2
CCN(Cc1ccc2c(c1)OCCO2)C(=O)CSc1nc(C)nc2sc(C)c(C)c12 | -46.1% | 13µM* | -0.2% | 0.4
COc1cc(OC)c(NC(=O)Cn2cnc3c(nc4n3CCCCC4)c2=O)cc1Cl | . | . | 0.3% | .
Cc1cc(C)c2c3c(sc2n1)C(=O)N(c1ccccc1C)CC(=O)N3 | 6.6% | ? | -1.2% | -1.3
SMILES | BRCA1 expr up | ELG1 DNA repair | Nrf2 activator | IL2 activator
Cc1cc(C)n2nc(-c3ccc(Br)cc3)cc2n1 | 13.0% | ? | 2.24µM* | -0.1
c1ccc(CSc2ccc(-c3ccco3)nn2)cc1 | 3.16µM* | ? | 21.3% | -4.3
O=C(NNC(=O)c1ccccc1Cl)c1ccc2c(c1)OCCO2 | 7.08µM* | ? | 0.2% | 1.6
Cc1nn(-c2ccccc2)c(C)c1NC(=O)COc1ccc(Br)cc1Cl | -44.9% | 23.1µM* | 2.7% | -0.5
CCOc1ccccc1NC(=O)Cn1c(=O)ccc2cc(S(=O)(=O)N3CCCC3)ccc21 | -4.2% | . | -0.5% | .
O=C(NCCC1=CCCCC1)c1ccc2c(=O)n3nc(Nc4ccccc4)sc3nc2c1 | . | . | 0.4% | .
Cc1cccc(C(c2sc3nc(-c4ccco4)nn3c2O)N2CCN(Cc3ccccc3)CC2)c1 (centres undefined) | . | . | -1.0% | .
Nc1ccc(NC(=O)NC2CCCCC2)cc1[N+](=O)[O-] | 3.98µM* | ? | 2.6% | -0.7
